Measured values reported in PubChem BioAssay (NCATS).
Where “and” joins values, the source holds several entries; their conditions need not be identical. Equal entries are not always repeated. Results filed as inconclusive are left out. Calls of active or inactive are those of the source. The call rests on the fitted dose curve; in most records, active means well fitted inhibition curve with a large enough effect; inconclusive means small, poorly fitted or top-dose-only effect; inactive means flat fitted curve, though single readings scatter.

Key:
Assay in all cases: qHTS profiling for inhibitors of Plasmodium falciparum proliferation (AID 504749); further: nearly all actives have a fitted effect of over 60% in size
Details in all cases: P. falciparum in erythrocytes, SYBR Green DNA, 72 h; series mostly up to 28.7 µM
[1] = system: CP260
Method in brief: (§1)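 Infected RBCs, 0.3% parasitemia/2.5% Hct final; cpd 72 h, 37 C, 5% CO2; lysis buffer with saponin/triton/SYBR Green I, o/n RT dark; FI 485/535; norm. to artemisinin (0.29 uM) and DMSO.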

[2] = system: CP262
Method in brief: as §1

[3] = system: CP265
Method in brief: as §1

[4] = system: CP266
Method in brief: as §1

[5] = system: CP268
Method in brief: as §1

[6] = system: CP269
Method in brief: as §1

[7] = system: CP286
Method in brief: as §1

[8] = system: CP291
Method in brief: as §1

[9] = system: CP297
Method in brief: as §1

[10] = system: CP305
Method in brief: as §1

Measured: Potency
Potency means the concentration at half of the fitted maximal effect.

CC[n+]1c(-c2ccccc2)c2cc(N)ccc2c2ccc(N)cc21
active: [1] 199 nM and 398 nM | [2] 95.3 nM and 107 nM | [3] 251 nM and 794 nM | [4] 301 nM and 601 nM | [5] 107 nM and 379 nM | [6] 120 nM and 478 nM | [7] 70.8 nM and 158 nM | [8] 151 nM and 601 nM | [9] 169 nM and 478 nM | [10] 84.9 nM and 379 nM

Cc1ccc(N=CN(C)C=Nc2ccc(C)cc2C)c(C)c1
inactive: [1] | [2] | [3] | [4] | [5] | [6] | [7] | [8] | [9] | [10]

CCN(CC)C(C)C(=O)c1ccccc1 (stereo unspecified)
inactive: [1] | [2] | [3] | [4] | [5] | [6] | [7] | [8] | [9] | [10]

CC(C)[N+](C)(CCC(C(N)=O)(c1ccccc1)c1ccccc1)C(C)C
inactive: [1] | [2] | [3] | [4] | [5] | [6] | [7] | [8] | [9] | [10]

Cc1c(Cl)c(=O)oc2cc(OP(=O)(OCCCl)OCCCl)ccc12
active: [2] 7.57 µM | [3] 7.94 µM | [5] 12 µM | [6] 12 µM | [7] 11.2 µM | [8] 7.57 µM | [9] 12 µM | [10] 6.75 µM

CCNc1nc(Cl)nc(NCC)n1
inactive: [1] | [2] | [3] | [4] | [5] | [6] | [7] | [8] | [9] | [10]

C[N+](C)(C)CCOC(=O)C(O)(c1ccccc1)c1ccccc1
inactive: [1] | [2] | [3] | [5] | [6] | [7] | [8] | [9] | [10]

CC[C@]1(O)CC[C@H]2[C@@H]3CCC4=CCCC[C@@H]4[C@H]3CC[C@@]21C
inactive: [1] | [2] | [4] | [5] | [6] | [7] | [8] | [9]

ClC1=C(Cl)C2(Cl)C(CBr)CC1(Cl)C2(Cl)Cl (stereo unspecified)
inactive: [2] | [3] | [4] | [5] | [6] | [7] | [8] | [9] | [10]

O=c1n(Cl)c(=O)n(Cl)c(=O)n1Cl
inactive: [1] | [2] | [3] | [4] | [5] | [6] | [7] | [8] | [9] | [10]

Oc1ccc2[nH]cc(CCCCN3CC=C(c4ccccc4)CC3)c2c1
active: [9] 15.1 µM

C=CCOC(Cn1ccnc1)c1ccc(Cl)cc1Cl (stereo unspecified)
inactive: [2]
active: [1] 10 µM | [5] 15.1 µM | [6] 15.1 µM | [7] 11.2 µM | [8] 12 µM | [9] 6.75 µM

CN1C(=O)[C@@H](NC(=O)c2cc3ccccc3[nH]2)N=C(c2ccccc2)c2ccccc21
inactive: [2]

c1cc2c(c(N3CCNCC3)c1)OCCO2
inactive: [1] | [2] | [3] | [5] | [6] | [7] | [8] | [10]

CC(Cc1ccccc1)NCc1ccccc1Cl (stereo unspecified)
active: [3] 11.2 µM
inactive: [2] | [4] | [7] | [9] | [10]

CN1CCc2cc(Cl)c(O)cc2[C@H]2c3ccccc3CC[C@@H]21
inactive: [2]
active: [7] 11.2 µM

COc1ccc(CN2CCNCC2)c(OC)c1OC
active: [8] 5.1 µM
inactive: [1] | [2] | [3] | [7]

CCCCCCCCC(=O)NCc1ccc(O)c(OC)c1
inactive: [1] | [2] | [3] | [5] | [6] | [7] | [8] | [9] | [10]

CC(C)(O)C(Cl)(Cl)Cl
inactive: [2]
active: [1] 3.55 µM | [3] 2.51 µM | [5] 6.01 µM | [6] 4.26 µM | [7] 5.62 µM | [8] 15.1 µM | [10] 6.01 µM

Clc1ccc(CO/N=C(\Cn2ccnc2)c2ccc(Cl)cc2Cl)c(Cl)c1
active: [1] 7.08 µM | [2] 15.1 µM | [3] 4.47 µM | [6] 13.5 µM | [7] 5.62 µM | [8] 12 µM | [9] 4.78 µM | [10] 13.5 µM

CC(C)C(Br)C(=O)NC(N)=O (stereo unspecified)
inactive: [1] | [2] | [3] | [4] | [5] | [6] | [7] | [8] | [9] | [10]

O=C1NCN(c2ccccc2)C12CCN(CCCOc1ccc(F)cc1)CC2
active: [7] 12.6 µM | [9] 12 µM
inactive: [2]

CN1C[C@@H](NS(=O)(=O)N(C)C)C[C@@H]2c3cccc4c3c(cn4C)C[C@H]21
inactive: [2] | [3] | [5] | [8] | [10]

C[C@]12C=CC(=O)C=C1CC[C@@H]1[C@@H]2CC[C@@]2(C)[C@H]1CC[C@]2(C)O
inactive: [1] | [2] | [3] | [7]
active: [9] 19 µM

O=C(CCCN1CCC(n2c(=O)[nH]c3ccccc32)CC1)c1ccc(F)cc1
inactive: [2]
active: [1] 1.58 µM | [3] 1.12 µM | [5] 3.61 µM | [6] 1.81 µM | [7] 2 µM | [8] 6.42 µM | [10] 5.1 µM

N#Cc1nn(-c2c(Cl)cc(C(F)(F)F)cc2Cl)c(N)c1S(=O)C(F)(F)F (stereo unspecified)
active: [1] 8.91 µM | [2] 10.7 µM | [5] 6.01 µM | [6] 15.1 µM | [7] 5.01 µM | [8] 6.75 µM | [9] 10.7 µM | [10] 7.57 µM

O=C(NC(=O)c1c(F)cccc1F)Nc1cc(Cl)c(OC(F)(F)C(F)C(F)(F)F)cc1Cl (stereo unspecified)
active: [1] 10 µM | [3] 7.94 µM
inactive: [2] | [4] | [5] | [6] | [8] | [9] | [10]

CNC(=O)Oc1cccc2ccccc12
inactive: [1] | [2] | [3] | [4] | [5] | [6] | [7] | [8] | [10]

COCC(=O)N(c1c(C)cccc1C)C(C)C(=O)OC (stereo unspecified)
inactive: [1] | [2] | [4] | [5] | [6] | [7] | [8] | [9] | [10]

COc1ccc(C(=O)N2CCCC2=O)cc1
inactive: [1] | [2] | [3] | [4] | [5] | [6] | [7] | [10]

OC(O)C(Cl)(Cl)Cl
inactive: [1] | [2] | [5] | [6] | [7] | [8] | [10]

Nc1ccc(N)cc1
inactive: [1] | [4] | [7]

Oc1c(Br)cc(Br)cc1Br
inactive: [1] | [2] | [3] | [4] | [5] | [6] | [7] | [8] | [10]

COC(=O)C1=CCCN(C)C1
inactive: [2] | [3] | [4] | [5] | [6] | [7] | [8] | [9] | [10]
